# Only a selection was taken, and hits are over-represented in it overall.
# Pf Dd2 growth = Plasmodium falciparum Dd2 growth inhibition; P. falciparum Dd2 growth, SYBR Green, 72 h; Potency, µM (titrated, usually from 28.9 µM), inactives show at the highest dose activity, negative = inhibition, actives largely listed as inhibitors; actives 4.3% (n = 120,000); active means well fitted inhibition curve with a large enough effect;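 further: plate controls were DMSO vehicle for no effect and reference drug for full effect; nearly all actives have a fitted effect of over 65% in size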
#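 Readout: SYBR Green fluorescence, 485 nm excitation, 535 nm emission, after ~16 h lysis at 37C. Before that, Dd2-infected red cells (2.5% hematocrit) grew 72 h with compound, 29 uM top final concentration.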
# * = called active by the depositor; i = inactive; ! = not active in a repeat; [ ] = remark or other dose. Potency means the concentration at half of the fitted maximal effect.
SMILES,Pf Dd2 growth
COc1ccc(NC(=O)CSc2nc(-c3ccccc3)c3ccccc3n2)cc1,27%
CN(C)C(=O)CO[C@H]1CCOC[C@H]1NC(=O)c1ccc2n[nH]nc2c1,3%
Cc1ccc(O)c(NC(=O)c2cc(-c3ccccc3O)no2)c1,2.2µM*
COc1cc(-c2noc(CN3CCN(c4cccc(Cl)c4)CC3)n2)cc(OC)c1OC,-9%
COc1ccc(F)c(CN2CCCC(O)(CN3CCC(CO)CC3)C2=O)c1 (stereo not given),-19%
CCCn1c(C)c(CC(=O)N[C@@H](C)C(N)=O)c2c1CC(C)(C)CC2=O,-22%
Cc1nn(-c2ccc(C(F)(F)F)cc2)c(C)c1[C@@H]1C=C[C@@H](NC(=O)CCC(=O)O)C1,i
Cn1c(=O)oc2ccc(C(=O)N3CCn4nc(C(O)CO)cc4C3)cc21 (stereo not given),-11%
Cc1nn(-c2ccccc2)c(C)c1[C@@H]1C=C[C@@H](NC(=O)CCCC(=O)O)C1,-1%[44.1 µM]
CCOC(=O)c1cc(-c2ccc(OC)cc2)nn1Cc1ccccc1,-1%
COc1cc(-c2nc(SCC(=O)Nc3ccc(C)cc3)c(-c3ccc(F)cc3)[nH]2)cc(OC)c1OC,i
COc1ccc(F)cc1-c1ccccc1CN,10µM*
c1cnc2[nH]cc(-c3nc4ccncc4[nH]3)c2c1,10µM*!
Cc1cccc(CN2C[C@@H]3C(C(=O)Nc4ccccc4)=NO[C@@H]3C2)c1,-25%[44.1 µM]
COCCN1CCOc2nc(-c3cc(F)cc(OC)c3)ncc2C1=O,-2%[44.1 µM]
CC(NC(=O)c1ccc2cccc(F)c2n1)c1ccccc1-n1cccn1 (stereo not given),-19%
Cn1c(Cn2cccn2)nnc1C1CCCN(C(=O)c2cccc(F)c2)C1 (stereo not given),6%
O=c1ccc(-c2cc(-c3cccc(N4CCOCC4)c3)cn3cncc23)c[nH]1,7.9µM*
O=C(NCC(F)(F)F)c1ccc2c(c1)C1(CCN(CC3CC3)C1)CN2Cc1ccccc1 (stereo not given),i
Cn1ncc2c(N3CCN(c4cccc(Cl)c4)CC3)ncnc21,8%
COc1cccc(N2CC(C(=O)NCC(F)F)NC2=O)c1 (stereo not given),-1%[44.1 µM]
N#Cc1cccc(CN2CCc3nc(C(=O)Nc4cccc(C(F)(F)F)c4)oc3CC2)c1,-50%
COCCN1CCNc2nc(COc3ccccc3OC(F)(F)F)n(Cc3ccccc3)c2C1=O,i
CCN(CC)CCNC(=O)c1nn(-c2ccc(OC)c(Cl)c2)c(=O)c2c1c1ccccc1n2C,13%
CN(C)c1nc2c(c(=O)[nH]1)CCN(Cc1cccc(Cl)c1)CC2,22%[5.79 µM]
SMILES,Pf Dd2 growth
CCc1ccc(C(=O)N(C)CC2CCOCC2)cc1,-22%
O=C(C1CCCCC1)N1C[C@@H](CO)[C@H](c2ccncc2)C1,6%
CCC(=O)N1CCc2cc(Br)cc(S(=O)(=O)NCCc3ccc(C)cc3)c21,i
O=C(Cc1ccccn1)N1CCc2nc(-c3ccc(Cl)cc3)nc(-c3ccccc3)c2C1,i
CC(NC(=O)C1CCC1)C(=O)N1CCN(c2ccccn2)CC1 (stereo not given),i
Cc1ccc2nc3n(c2c1)[C@@H](CNCc1ccc(C(=O)O)cc1)COC3,2%[44.1 µM]
O=C1CCCN1CCCN1C(=O)[C@H]2CN(Cc3cccc(F)c3F)C[C@H]2C1=O,5%
CCc1ccc(NC(=O)CSc2nc(-c3ccccc3)no2)cc1,2.5µM*
O=c1c2c(CO)c(-c3ccccc3)nn2ccn1Cc1cccc(F)c1,i
O=C(C1CC1)N1CC(F)(F)C[C@H]1c1nc(-c2ncccn2)no1,15%
Cc1ccc2[nH]c(=O)c(CCC(=O)NC3CCN(Cc4ccccc4)CC3)cc2c1,7.1µM*
Cn1cnc(C(=O)N2CCC(N(Cc3ccccc3)C3CCOCC3)CC2)c1,-7%
CCOc1ccc(CN2C(=O)c3ccccc3Sc3ccc(C(=O)NCCCN4CCOCC4)cc32)cc1,i
O=C(c1cncnc1)N1C[C@@H](COCC2CC2)[C@H](c2ccncc2)C1,21%
Cc1ccc(Sc2ccc(N3CCCC(C(=O)Nc4ccc(F)cc4F)C3)nn2)cc1 (stereo not given),-5%
Cc1cccc(N2C(=O)CSC23C(=O)N(C)c2ccccc23)c1 (stereo not given),i
CC(=O)N1CC2(CCCN2Cc2cccnc2)Cc2ccccc21 (stereo not given),-29%
COC(=O)c1ccc2nc(CO[C@H]3CN(C(C)C)C[C@H]3F)[nH]c2c1,i
CCOc1ccc(C(=O)N2CC(c3nnc(C(C)C)o3)C3(CCOCC3)C2)cc1 (stereo not given),i
Cc1ccc(NC(=O)CC2Nc3cc(C)c(C)cc3NC2=O)c(C)c1 (stereo not given),3.2µM*
O=C1Cc2c(-c3ccccc3OCc3ccccc3)n[nH]c2CN1Cc1ccccc1,10µM*
COc1ccccc1N1CCN(C(=O)CCS(=O)(=O)c2cc(Br)cc3c2N(C(=O)C2CC2)CC3)CC1,10µM*
CCCc1cc(CN(C)C(=O)C2CC(=O)N(c3ccc(C(C)C)cc3)C2)[nH]n1 (stereo not given),-24%
CCC(=O)N1CC(=O)Nc2ccc(C)cc2C1c1ccc(F)cc1 (stereo not given),2%
COc1cccc(C(=O)N[C@@H]2CN(C)C[C@H]2CN(C)C)c1OC,38%
SMILES,Pf Dd2 growth
CCN1CCN(C(=O)c2ccc(-c3nnc4ccc(NC(=O)C5CC5)cn34)cc2)CC1,0.45µM*
COc1ccc2cc1Nc1ccc(cc1)C[C@H](NCC1CC1)C(=O)N(C)[C@@H](C(=O)NCc1ccccc1)C2,-25%
Cc1cc(CN2CCN(c3cccc(C)c3C)CC2)cs1,-20%
N#Cc1ccc(S(=O)(=O)N2CCCOCCNC(=O)[C@@H]3CCCC[C@@H]32)cc1,23%
O=C(CCc1nc2ccc(Cl)cc2[nH]1)N1CCc2nc3cc(-c4ccccc4)[nH]n3c(=O)c2C1,-8%[5.79 µM]
C=CCc1cc(-c2c(-c3ccccc3)ncn2CCCO)cc(OC)c1O,i
O=C(CC1CCOCC1)N1CCC(Cc2ccccc2)CC1,19%
Cc1cnc(C2CC2)n1CCNS(=O)(=O)c1ccccc1F,-17%
O=C(CC1CC1)N[C@@H]1CN(Cc2ccccc2)C[C@H]1CO,1%
CC(C)NC(=O)c1onc(-c2ccc(F)cc2)c1[C@H](C)O,-13%[44.1 µM]
COc1ccc(C(=O)N2CCN(C3CCN(C)C3=O)CC2)cc1 (stereo not given),21%
Cc1nc(C)c(C(=O)N2CCC(CCOc3ccccc3)C2)s1 (stereo not given),i
CC(C)NC(=O)c1ccc(-c2nnc3ccc(NC(=O)C4CCC4)cn23)cc1,4µM*
CC(C)(C)c1cccc(CN2CCC3(CCNCC3)C2)c1O,10µM*
CCc1nc(-c2c3n(c(=O)n(CC(=O)Nc4ccccc4Cl)c2=O)CCCCC3)no1,-8%
Cc1noc(CN2CCN(c3nc(N)nc4c3CCC4)CC(O)C2)n1 (stereo not given),3%
Cc1ncc(CO)c(CN2CCC3(CC2)Cc2ccccc2CNC3=O)c1O,-14%
Cc1ccc(C2CCN(C(=O)Nc3ccc(Cl)cc3)C2)cc1 (stereo not given),i
CN1CCOc2c(C(=O)NCc3cnn(C)c3)cc(-c3ccccc3)cc21,i
COCCNC(=O)[C@H]1C[C@H](Oc2cccnc2)CN1S(=O)(=O)c1ccc(OC)cc1,23%
CNC(=O)N1CCC(C2CCN(C(=O)Cc3cccs3)C2)CC1 (stereo not given),31%
